Screens: PubChem BioAssay, The Scripps Research Institute Molecular Screening Center
TTR transcr act = TTR transcription activation, primary screen. SH-SY5Y TTR promoter Gaussia luciferase, luminescence; 100% = recombinant luciferase protein wells. activation, % at 16.7 µM. 92,000 tested, 1.3% active. AID 1117267;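 active = activation above the mean of all tested compounds plus 3 SD, cut at about 9.5% in these data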;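 also: cells exposed to compounds for one day before reading; 0% = median of all test compound wells on the plate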
TTR inh HuH7 = decreases TTR transcription in HuH7 cells in activator counter-screen | inhibition, % at 16.7 µM | 1,100 tested, 4% active | shares compounds with TTR transcr act | HuH7 TTR promoter-Gaussia luciferase reporter, luminescence;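 active = average inhibition above the solvent-only control wells' mean plus 3 SD, cut at about 15% in these data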;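 also: 0% = cells with DMSO only and 100% = cells with inhibitor control FD; inhibitors lower well luminescence so higher value means more inhibition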
TTR up confirm = confirmation of human transthyretin transcription activators; SHSY5Y TTR promoter Gaussia luciferase, luminescence; 100% = purified Lucia enzyme wells, no cells; shares compounds with TTR transcr act; activation, % at 16.7 µM; 1,100 tested, under 10 active;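 active = mean activation above a set limit taken from the earlier primary screen, cut at about 11% in these data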;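 also: 0% = DMSO-treated cells and 100% = recombinant Lucia luciferase without cells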
Numbers without * were called inactive. This is one part of a sample in which hits are shown more often than they occur.

SMILES	TTR transcr act	others
COC(=O)Nc1ccc(S(=O)(=O)NC2CCCCC2)cc1	0
COc1ccc(CCNC(=O)c2ccc([N+](=O)[O-])cc2Cl)cc1OC	26*	TTR inh HuH7=-24;TTR up confirm=1
Cc1ccc(NC(=O)CSc2nnc(NC(=O)c3ccco3)s2)cc1	-2
CCOc1ccc(CN2CCN(Cc3cn(CC)nc3C)CC2CCO)cc1 (configuration not stated)	0
CCN1CCN(Cc2ccc(NC(=O)c3ccc(C)c(NC(=O)c4nccn4C)c3)cc2C(F)(F)F)CC1	11*	TTR inh HuH7=-15;TTR up confirm=0
CCOC(=O)c1n[nH]n2c1nc(=S)c1ccccc12	-2
O=C(NNC(=O)c1cccc(O)c1)Nc1ccc([N+](=O)[O-])cc1	0
CCN(CC)S(=O)(=O)c1ccc(NS(=O)(=O)c2ccc(OC)c([N+](=O)[O-])c2)cc1	1
COc1ccc(S(=O)(=O)N2CCCOC2CNC(=O)C(=O)NCc2ccccn2)cc1 (configuration not stated)	24*	TTR inh HuH7=-10;TTR up confirm=-1
CCCn1c(C(O)c2ccc(OC)cc2)nc2ccccc21 (configuration not stated)	9.8*	TTR inh HuH7=-17;TTR up confirm=0
O=C(CNC(=O)c1ccccc1)NCc1nc2ccccc2[nH]1	1
COc1cccc(NC(=O)CN(C)C(=O)c2cc(S(=O)(=O)NCc3ccccc3)ccc2C)c1	32*	TTR inh HuH7=-20;TTR up confirm=1
Cc1ccc(-c2cc(C(=O)NC3CCCC3)no2)cc1	-2
Cc1ccc(/C=N/NC(=O)c2ccc(NC(=O)c3ccccc3Cl)cc2)o1	-2
O=C(/C=C/[C@H]1O[C@@H](n2cnc3c(NC(=O)c4ccccc4)ncnc32)[C@H](O)[C@@H]1O)NCC(c1ccccc1)c1ccccc1	-1
COc1ccc(C(C)=O)cc1COC(=O)c1ccc(OCc2c(C)noc2C)cc1	1
O=C(Nc1ccccc1N1CCOCC1)c1ccc2ccccc2c1	-1
CC(C)c1ccc2[nH]c(O)c(N=NC(=S)NCCc3ccccc3)c2c1	12*	TTR inh HuH7=-8;TTR up confirm=0
COc1ccc(N(CC(=O)NCCC2=CCCCC2)S(=O)(=O)c2ccccc2)c(OC)c1	2
CCOC(=O)C1=C(c2ccccc2)OC(N)=C(C#N)C1C1CCCCC1 (configuration not stated)	-2
COc1cc(NS(=O)(=O)c2ccc(NC(=S)NC(C)=O)cc2)nc(OC)n1	17*	TTR inh HuH7=-20;TTR up confirm=-1
O=[N+]([O-])c1cc2c(cc1CN1CCN(CCOCCO)CC1)OCO2	0
COC(=O)[C@]12C[C@H](CC(=O)N3CCN(C(=O)C4CC4)CC3)C(=O)N(Cc3ccco3)C1=C[C@H](C1CCCC1)O[C@@H]2C	0
CN(Cc1ccccc1C(F)(F)F)C(=O)C1CCC(=O)N(CC2CCCCC2)C1 (configuration not stated)	1
O=C(CSc1ncccn1)N1CCN(Cc2ccccc2)CC1	15*	TTR inh HuH7=7;TTR up confirm=-1
SMILES	TTR transcr act	others
CCCC1CCC2(CCCN2CCOC(=O)Nc2ccccc2)CC1 (configuration not stated)	0
Cc1ccc2nc(NC(=O)c3ccc4c(c3)OCO4)sc2c1	-1
O=C(CN1C(=O)NC2(CCCC2)C1=O)NC(c1ccccc1)c1ccccc1	-1
Cc1cccc(C)c1NC(=O)CN(C)C(=O)c1cccc(S(=O)(=O)N2CCN(c3ccccc3)CC2)c1	0
CCN1C(=O)N(c2cccc3ccccc23)C(C)=CC1(C)C	28*	TTR inh HuH7=-6;TTR up confirm=-1
COc1ccc(C(=O)N2CCN(C)C(C)C2)cc1OC1CCN(C(C)=O)CC1 (configuration not stated)	0
CCc1c(C(=O)C(C)O)c2n3c1CCC[C@@H]3CC2 (some centres not stated)	1
Cc1noc(NC(=O)c2ccccc2C(F)(F)F)c1C#N	12*	TTR inh HuH7=-25;TTR up confirm=1
CCCc1nc2sc3c(c2c(=O)[nH]1)CCCC3	-1
c1ccc2oc(-c3ccc(Nc4nc(N5CCOCC5)nc(N5CCOCC5)n4)cc3)nc2c1	10*	TTR inh HuH7=-7;TTR up confirm=0
Brc1cccc(C2Nc3cccc4cccc(c34)N2)c1	-2
Cc1ccccc1-c1cc2c(c3c1ccn3C)C1CCC2O1 (configuration not stated)	-1
CC(C)[C@H](NS(=O)(=O)/C=C/c1ccccc1)C(=O)OCC(=O)NC(N)=O	0
CCN1C(=O)[C@H]2[C@@H](c3ccc(OC)cc3)N[C@]3(CCCN(CCC(C)C)C3=O)[C@H]2C1=O	3
CCOC(=O)c1c(-c2ccc(-c3ccccc3)cc2)csc1NC(=O)CCN1CCOCC1	-2
Oc1ccc(CNc2ccccc2Br)c2cccnc12	-1
COC(=O)C[C@H]1CC[C@@H]2[C@@H](COc3ccc(NS(=O)(=O)c4ccccc4Cl)cc3C(=O)N2C)O1	-2
CCC(OC(=O)c1ccco1)C(=O)NCc1ccc(OC)cc1 (configuration not stated)	-1
Cc1ccc(SCC(=O)NCCc2ccc(F)cc2)cc1	1
O=C(NCCCn1ccnc1)c1ccc(-c2cccc(Cl)c2Cl)o1	1
COc1ccccc1C(=O)Cc1ccccc1	0
COC(=O)Cc1ccc(NC(=S)N2CCN(CCO)CC2)cc1	7
Cn1ccc2c(-c3ccc(F)cc3)cc3c(c21)C1CCC3C1 (configuration not stated)	1
CC1(C)CC(=O)C(C=NCCN2CCN(C(=O)c3ccccc3)CC2)=C(O)C1	2
CN(Cc1ccccc1)C(=O)[C@@H]1CCCN1C(=O)[C@@H]1CCCN1C(=O)c1cccc2ccccc12	3
SMILES	TTR transcr act	others
COc1ccccc1NS(=O)(=O)c1cc(N2Cc3ccccc3C2=N)ccc1N1CCOCC1	2
C[C@H](CO)N1C[C@H](C)[C@@H](CN(C)C(=O)Nc2ccc(C(F)(F)F)cc2)OCc2cn(nn2)CCCC1=O	0
CCc1noc(C)c1C(=O)OC(C)C(=O)Nc1ccc2c(c1)OCO2 (configuration not stated)	0
CSc1ncccc1C(=O)OCc1ccccc1F	5
CCn1cc(Cl)c(C(=O)Nc2ccc(OC)c(OC)c2)n1	0
Cc1c2ccccc2nc2ccccc12	-2
O=C(CSc1nnc(Cc2ccccc2)o1)N1CCc2ccccc21	0
COc1cc(C(=O)N2C[C@@H]3CCC[C@H]2C3)ccc1OC1CCN(C(C)=O)CC1	16*	TTR inh HuH7=-8;TTR up confirm=0
Cc1cc(OCc2cc3c(cc2Cl)OCO3)c2c(C)cc(=O)oc2c1	11*	TTR inh HuH7=-17;TTR up confirm=1
Cc1cccc(NC(=O)c2nc[nH]c2C(=O)N[C@@H](C)c2ccccc2)c1	9
Cc1cccc2c3nc4ccccc4nc3n(C)c12	-1
CCC1(c2ccccc2)NC(=O)N(CC(=O)NCc2ccc(C)cc2)C1=O (configuration not stated)	-1
CC(C)(C)OC(=O)N1C(=O)[C@](OC(=O)c2ccccc2)(c2ccc(F)cc2)c2ccccc21	21*	TTR inh HuH7=4;TTR up confirm=-1
CCSCC(C)(C)n1[nH]c2ccccc2c1=O	2
CC(C)(C)OC(=O)C[C@@H]1C/C=C\C[C@@H](CC(=O)N(CCO)Cc2ccccc2)C(=O)N2CCC[C@@H]2COC1=O	3
CC(=O)N1CCC(C(=O)N2c3ccccc3N=C(c3ccc4c(c3)OCO4)C2C(=O)Nc2c(C)cccc2C)CC1 (configuration not stated)	0
CCOC(=O)NC(CC(=O)O)c1ccc(OC)c(OC)c1 (configuration not stated)	9.7*	TTR inh HuH7=6;TTR up confirm=-1
COc1cccc(OCc2cc(C(=O)N3CCCC3c3ccccn3)no2)c1 (configuration not stated)	-1
